Hits are enriched below; roughly 19% of the tested compounds scored in any of these assays.
IL1B secr inh: inflammasome signaling inhibition, IL-1 beta readout. THP-1 LPS/ATP IL-1B secretion, AlphaLISA, 16 h; active compounds read low. activity change, % at 57.5 µM. 360,000 compounds, 4.7% hits. AID 743279; in the data active means activity change below about -50%; inconclusive means mostly about -30% to -49%
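THP-1 cells pretreated 1 hr with compounds (up to 57.5 uM final), then stimulated with LPS (250 ng/mL final) plus ATP (1.25 mM final); secreted IL-1B measured by AlphaLISA after 16 hr, decreased signal indicating inhibition.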
HT1080 IDH1KD tx: HT-1080 IDH1 knockdown cell toxicity (counter line) | Potency, µM (highest dose often 46.1 µM), usual class: cytotoxic | AID 686971 | 360,000 compounds, 2% hits | HT-1080 IDH1 knockdown viability, ATP luminescence, 48 h
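HT-1080-IDH1KD cells (IDH1 knocked down), 750/well in RPMI with 5% FBS, treated with compound 48 h at 37 degrees C. Viability by CellTiter-Glo luminescence, normalised to DMSO and no-cell wells; concentration-response curves classed.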
HT1080NT lethal: kills 2HG-producing HT-1080-NT fibrosarcoma cells | Potency, µM (highest dose often 46.1 µM), hits mostly cytotoxic | 360,000 compounds, 1.6% hits | HT-1080-NT fibrosarcoma viability, CellTiter-Glo ATP luminescence, 48 h;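 further: NT is the 2HG producing partner of a matched IDH1 knockdown line; nearly all actives have a fitted effect of over 55% in size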
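Compounds were tested in concentration-response format on HT-1080-NT cells for 48 hours at 37 degrees C. Cell viability came from CellTiter-Glo luminescence; curves were classified by r2, response magnitude and activity.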
DT40 TDP1 no CPT: qHTS for Inhibitors of human tyrosyl-DNA phosphodiesterase 1 (TDP1): qHTS in cells in absence of CPT; DT40 Tdp1-/- hTDP1 cells, no CPT, ATP luminescence, 48 h; Potency, µM (titrated, usually from 46.2 µM), most hits filed as inhibitors; 420,000 compounds, 15% hits; AID 686978, 2013; further: nearly all actives have a fitted effect of over 55% in size
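Readout: luminescence from CellTiter-Glo after 30 min in the dark at RT. Cells: DT40 Tdp1-/- with stable hTDP1, 400/well. Exposure: compounds alone, ≥48 hr, 37 °C.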
TDP1 cell CPT: growth inhibition of DT40 Tdp1-/-;hTDP1 cells with camptothecin (screen for TDP1 inhibitors). Potency, µM (top dose mostly 46.2 µM), usual class: inhibitors. 420,000 compounds, 12% hits. chicken DT40 Tdp1-/-;hTDP1 cells + 20 nM CPT, ATP luminescence, 48 h. AID 686979; further: nearly all actives have a fitted effect of over 55% in size
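Cell growth measured by CellTiter-Glo luminescence after a minimum 48 h, 37 C compound exposure with 20 nM CPT in Tdp1-knockout DT40 cells stably expressing hTDP1, seeded 400/well; qHTS titration format.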
Large screens that a line does not name were inactive. Unless noted, the call rests on the fitted dose curve; in most records, active means well fitted curve in the direction sought with a large enough effect; inconclusive means small, poorly fitted or top-dose-only effect, or another doubt; inactive means no such curve, though single readings can be large; an effect the other way counts as inactive or inconclusive.

CCCN(CCC)C(=O)c1nn(C)c2c1CSc1ccccc1-2	DT40 TDP1 no CPT inconclusive, TDP1 cell CPT 18.4µM (no result: IL1B secr inh, HT1080 IDH1KD tx, HT1080NT lethal)
C[C@@H](NC(=O)c1nc[nH]c1C(=O)NCCCCCNC(=O)OC(C)(C)C)c1ccccc1	DT40 TDP1 no CPT inconclusive, TDP1 cell CPT 26µM
Cc1ccccc1Cn1ccc(NC(=O)c2cnn3c2NC(c2ccccc2)CC3C(F)(F)F)n1 (centres undefined)	IL1B secr inh -66, HT1080 IDH1KD tx inconclusive, HT1080NT lethal inconclusive, DT40 TDP1 no CPT inconclusive, TDP1 cell CPT inconclusive
COc1ccc(OC)c(NC(=O)Nc2nc(C(N)CCc3ccccc3)cs2)c1 (centres undefined)	HT1080 IDH1KD tx 20.6µM, HT1080NT lethal inconclusive, DT40 TDP1 no CPT 9.2µM, TDP1 cell CPT 7.31µM (no result: IL1B secr inh)
COc1ccc(NC(=O)CCCn2cnc3ccccc3c2=O)cc1	none
CCOc1c(/C=C(\C#N)C(N)=O)c2ccccc2n1CC	DT40 TDP1 no CPT inconclusive, TDP1 cell CPT inconclusive
CN(Cc1ccccc1)C(=O)c1ccc2sc([C@H]3C[C@H](O)[C@@H](CO)O3)nc2c1	none
COc1ccc(C(=O)Nc2ccccc2Cc2ccccc2)c(OC)c1	DT40 TDP1 no CPT inconclusive, TDP1 cell CPT 18µM
COc1ccccc1NC(=O)Cc1csc(NC(=S)Nc2ccccc2)n1	HT1080 IDH1KD tx 3.2µM, HT1080NT lethal 3.5µM, DT40 TDP1 no CPT 6.5µM, TDP1 cell CPT 4.6µM
COC(=O)[C@@H]1CCCN1C(=O)c1c(OC)cc(=O)n2c1CCN(Cc1cc(OC)ccc1F)CC2	none (no result: IL1B secr inh, HT1080 IDH1KD tx, HT1080NT lethal)
O=C(Cc1ccc(Br)cc1)Nc1ccc2[nH]ncc2c1	none
CCCCN(C(=O)c1cccc(S(=O)(=O)N2CCCCC2)c1)C1CCS(=O)(=O)C1 (centres undefined)	none
C[C@@]12C(=O)Nc3ccccc3C(=O)N1[C@H]1c3cc(Cl)ccc3OC[C@@H]1[C@@H]2c1ccccc1	IL1B secr inh inconclusive, HT1080 IDH1KD tx 18µM, HT1080NT lethal inconclusive, DT40 TDP1 no CPT inconclusive, TDP1 cell CPT inconclusive
CCCNC(=O)C1(CC2CC(c3ccccc3)=NO2)CCN(C(=O)CCCCCBr)CC1 (centres undefined)	none
CCOC(=O)Cc1csc(NC(=O)CS(=O)(=O)Cc2ccccc2)n1	DT40 TDP1 no CPT inconclusive
CN(C)S(=O)(=O)c1cccc(NC(=O)COC(=O)CNC(=O)c2ccccc2F)c1	none
CC(C)C(=O)N(c1ccc2oc(=O)sc2c1)S(=O)(=O)c1ccccc1	HT1080 IDH1KD tx inconclusive, HT1080NT lethal inconclusive, DT40 TDP1 no CPT inconclusive, TDP1 cell CPT inconclusive
CN(Cc1ccccc1)C(=O)COC(=O)c1cc(Cl)nc(Cl)c1	none
CC1CCC2(C(=O)O)CCC3(C)C(=CCC4C3(C)CCC3[C@@]4(C)CC(O)C(O)[C@@]3(C)CO)C2C1C (some centres undefined)	none (no result: IL1B secr inh, HT1080 IDH1KD tx, HT1080NT lethal)
O=C(Nc1cc(S(=O)(=O)N2CCOCC2)ccc1N1CCCCC1)c1ccccc1	IL1B secr inh inconclusive, DT40 TDP1 no CPT 21µM, TDP1 cell CPT inconclusive
COc1cccc(-c2oc3ccc(C)cc3c(=O)c2O)c1	DT40 TDP1 no CPT 13µM, TDP1 cell CPT 21µM (no result: IL1B secr inh, HT1080 IDH1KD tx, HT1080NT lethal)
CON(C)C(=O)CC1(CN(Cc2ccccc2)C(=O)OC(C)(C)C)CCCCC1	DT40 TDP1 no CPT 18.4µM, TDP1 cell CPT 18.4µM
CC(C)Oc1ccc(S(=O)(=O)N2CCOCC2)cc1NC(=O)CSC(=S)N1CCCC1	DT40 TDP1 no CPT 21µM, TDP1 cell CPT inconclusive
COc1ccc(OC)c(/C=C/C(=O)NCCc2nc3ccccc3[nH]2)c1	DT40 TDP1 no CPT 12µM, TDP1 cell CPT 7.3µM
COc1cc(COCC(O)CN2CCN(CCN3C(=O)c4cccc5cccc(c45)C3=O)CC2)cc(OC)c1OC (centres undefined)	IL1B secr inh inconclusive, DT40 TDP1 no CPT 12µM, TDP1 cell CPT 18µM
CS(=O)(=O)N1CCCC(C(=O)Nc2ccc(F)cc2F)C1 (centres undefined)	none
Cc1ccc(N2CCN(c3nc4ccc(C(=O)c5ccccc5)cc4n4cnnc34)CC2)c(C)c1	DT40 TDP1 no CPT 18µM, TDP1 cell CPT inconclusive (no result: IL1B secr inh, HT1080 IDH1KD tx, HT1080NT lethal)
Cc1c(Cc2ccccc2)c(NCCN(C)C)n2c(nc3ccccc32)c1C#N	IL1B secr inh -70.9, DT40 TDP1 no CPT inconclusive
CS(=O)(=O)N(Cc1ccccc1Cl)c1ccc(C(=O)NCc2ccccn2)cc1	DT40 TDP1 no CPT inconclusive
CC(c1ccccc1)n1c(SCC(=O)Nc2ccccc2)n[nH]c1=O (centres undefined)	none
CCSc1ccc(-c2cc(NC=O)c3ncc(-c4cccc(C(=O)NCCN(C)C)c4)n3c2)cc1	IL1B secr inh -108, HT1080 IDH1KD tx inconclusive, HT1080NT lethal 18µM, DT40 TDP1 no CPT 3.3µM, TDP1 cell CPT 4.6µM
CCCCC1CCC(C(=O)N(CCCC)c2c(N)n(CCCC)c(=O)[nH]c2=O)CC1 (centres undefined)	DT40 TDP1 no CPT 20.6µM, TDP1 cell CPT 11.6µM
CC(=O)c1c(NCCc2ccccc2)nc(=S)n(-c2ccccc2)c1C	IL1B secr inh -101, DT40 TDP1 no CPT 18µM, TDP1 cell CPT 21µM
COC(=O)c1scc(-c2ccc(C)cc2)c1S(=O)(=O)Nc1ccc(N(C)C)cc1	DT40 TDP1 no CPT 14.6µM, TDP1 cell CPT 16.4µM (no result: IL1B secr inh, HT1080 IDH1KD tx, HT1080NT lethal)
O=C(NCc1cccc(Br)c1)c1cc(-c2ccccc2)nn1CC1CC(c2cccc([N+](=O)[O-])c2)=NO1 (centres undefined)	DT40 TDP1 no CPT inconclusive

Assay outcomes deposited in PubChem by National Center for Advancing Translational Sciences (NCATS).
